Source: PubChem BioAssay AID1159580 (chemical genetic matrix, 2015)
The campaign covered roughly 5,500 compounds. About 2,000 (36%) were called active. About 18% were inconclusive and are not listed. No stated cut-off is given here; in the data, active means normalized growth mostly below about 0.91 (no sharp cut-off); inconclusive means no clear call, values can overlap the other calls; inactive means mostly above about 0.92. The list shows a part of the results.

Experiment: chemical genetic growth profiling, strain panel (AID 1159580);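 further: tested at 20 µM; growth read once vehicle control cultures reached saturation at 30 °C; 1 = growth at the plate median or of vehicle wells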
Details: growth OD

Measured: normalized growth

O=C(O)c1cc(=O)c2cc(Cl)ccc2[nH]1
inactive: S. cerevisiae deletion strains, locus YAL013W, strain DEP1, stronger effect = lower value 0.985 | S. cerevisiae deletion strains, locus YBR021W, strain FUR4, stronger effect = lower value 1.03 | S. cerevisiae deletion strains, locus YBR229C, strain ROT2, stronger effect = lower value 1.01 | S. cerevisiae deletion strains, locus YCL029C, strain bik1, stronger effect = lower value 1.01 | S. cerevisiae deletion strains, locus YDL035C, strain GPR1, stronger effect = lower value 1 | S. cerevisiae deletion strains, locus YDL074C, strain BRE1, stronger effect = lower value 0.972 | S. cerevisiae deletion strains, locus YDL101C, strain DUN1, stronger effect = lower value 1 | S. cerevisiae deletion strains, locus YDL134C, strain PPH21, stronger effect = lower value 1 | S. cerevisiae deletion strains, locus YDL185W, strain tfp1, stronger effect = lower value 1 | S. cerevisiae deletion strains, locus YDL192W, strain arf1, stronger effect = lower value 1.01 | S. cerevisiae deletion strains, locus YDR101C, strain arx1, stronger effect = lower value 1.01 | S. cerevisiae deletion strains, locus YDR150W, strain NUM1, stronger effect = lower value 1.01 | S. cerevisiae deletion strains, locus YDR162C, strain NBP2, stronger effect = lower value 0.988 | S. cerevisiae deletion strains, locus YDR318W, strain mcm21, stronger effect = lower value 1.03 | S. cerevisiae deletion strains, locus YDR388W, stronger effect = lower value 1.01 | S. cerevisiae deletion strains, locus YDR502C, strain sam2, stronger effect = lower value 1 | S. cerevisiae deletion strains, locus YEL061C, strain CIN8, stronger effect = lower value 1 | S. cerevisiae deletion strains, locus YER110C, stronger effect = lower value 1 | S. cerevisiae deletion strains, locus YER155C, strain BEM2, stronger effect = lower value 0.995 | S. cerevisiae deletion strains, locus YER167W, strain BCK2, stronger effect = lower value 1.02 | S. cerevisiae deletion strains, locus YGL078C, strain dbp3, stronger effect = lower value 1 | S. cerevisiae deletion strains, locus YGL086W, strain mad1, stronger effect = lower value 1.01 | S. cerevisiae deletion strains, locus YGL248W, strain PDE1, stronger effect = lower value 1.02 | S. cerevisiae deletion strains, locus YGR078C, strain PAC10, stronger effect = lower value 0.995 | S. cerevisiae deletion strains, locus YGR135W, strain pre9, stronger effect = lower value 0.994 | S. cerevisiae deletion strains, locus YGR229C, strain SMI1, stronger effect = lower value 0.972 | S. cerevisiae deletion strains, locus YGR252W, strain gcn5, stronger effect = lower value 1.04 | S. cerevisiae deletion strains, locus YHR030C, strain SLT2, stronger effect = lower value 1 | S. cerevisiae deletion strains, locus YHR079C, strain IRE1 (second series), stronger effect = lower value 1.02 | S. cerevisiae deletion strains, locus YHR094C, strain hxt1, stronger effect = lower value 1.01 | S. cerevisiae deletion strains, locus YHR129C, strain ARP1, stronger effect = lower value 1.02 | S. cerevisiae deletion strains, locus YHR200W, strain rpn10, stronger effect = lower value 1.01 | S. cerevisiae deletion strains, locus YIL066C, strain RNR3, stronger effect = lower value 0.997 | S. cerevisiae deletion strains, locus YIL073C, strain SPO22, stronger effect = lower value 1.08 | S. cerevisiae deletion strains, locus YIL125W, strain kgd1, stronger effect = lower value 1.01 | S. cerevisiae deletion strains, locus YIR030C, strain dcg1, stronger effect = lower value 1.01 | S. cerevisiae deletion strains, locus YJL095W, strain BCK1, stronger effect = lower value 0.994 | S. cerevisiae deletion strains, locus YJL134W, strain LCB3, stronger effect = lower value 1.01 | S. cerevisiae deletion strains, locus YJL168C, strain set2, stronger effect = lower value 1 | S. cerevisiae deletion strains, locus YJL187C, strain SWE1 (second series), stronger effect = lower value 1.01 | S. cerevisiae deletion strains, locus YJR043C, strain POL32, stronger effect = lower value 1.01 | S. cerevisiae deletion strains, locus YJR075W, strain HOC1, stronger effect = lower value 0.983 | S. cerevisiae deletion strains, locus YKL009W, strain mrt4, stronger effect = lower value 1.03 | S. cerevisiae deletion strains, locus YKL068W, stronger effect = lower value 0.996 | S. cerevisiae deletion strains, locus YKL085W, strain MDH1 (second series), stronger effect = lower value 1.02 | S. cerevisiae deletion strains, locus YKL085W, strain MDH1, stronger effect = lower value 1.02 | S. cerevisiae deletion strains, locus YKL190W, strain CNB1, stronger effect = lower value 1 | S. cerevisiae deletion strains, locus YKR001C, strain vps1, stronger effect = lower value 1.01 | S. cerevisiae deletion strains, locus YLR039C, strain RIC1, stronger effect = lower value 1.02 | S. cerevisiae deletion strains, locus YLR058C, strain SHM2, stronger effect = lower value 1.01 | S. cerevisiae deletion strains, locus YLR102C, strain apc9, stronger effect = lower value 1.01 | S. cerevisiae deletion strains, locus YLR262C, strain YPT6, stronger effect = lower value 1.01 | S. cerevisiae deletion strains, locus YLR268W, strain sec22, stronger effect = lower value 1.01 | S. cerevisiae deletion strains, locus YLR330W, strain CHS5, stronger effect = lower value 1 | S. cerevisiae deletion strains, locus YLR342W, strain FKS1 (second series), stronger effect = lower value 1.08 | S. cerevisiae deletion strains, locus YLR371W, strain rom2, stronger effect = lower value 1.02 | S. cerevisiae deletion strains, locus YLR418C, strain cdc73, stronger effect = lower value 0.984 | S. cerevisiae deletion strains, locus YML016C, strain PPZ1, stronger effect = lower value 1 | S. cerevisiae deletion strains, locus YML032C, strain rad52, stronger effect = lower value 1.02 | S. cerevisiae deletion strains, locus YML124C, strain tub3, stronger effect = lower value 1 | S. cerevisiae deletion strains, locus YMR078C, strain ctf18, stronger effect = lower value 1.02 | S. cerevisiae deletion strains, locus YMR223W, strain ubp8, stronger effect = lower value 1.03 | S. cerevisiae deletion strains, locus YMR263W, strain SAP30, stronger effect = lower value 1 | S. cerevisiae deletion strains, locus YMR307W, strain GAS1, stronger effect = lower value 1.03 | S. cerevisiae deletion strains, locus YNL067W, strain RPL9B, stronger effect = lower value 0.994 | S. cerevisiae deletion strains, locus YNL128W, strain TEP1, stronger effect = lower value 0.951 | S. cerevisiae deletion strains, locus YNL153C, strain GIM3, stronger effect = lower value 0.999 | S. cerevisiae deletion strains, locus YNL233W, strain BNI4, stronger effect = lower value 1.01 | S. cerevisiae deletion strains, locus YNL250W, strain rad50, stronger effect = lower value 1.01 | S. cerevisiae deletion strains, locus YNL271C, strain bni1, stronger effect = lower value 1 | S. cerevisiae deletion strains, locus YNL298W, strain CLA4, stronger effect = lower value 1.01 | S. cerevisiae deletion strains, locus YNL307C, strain MCK1, stronger effect = lower value 1.03 | S. cerevisiae deletion strains, locus YNL322C, strain KRE1, stronger effect = lower value 0.998 | S. cerevisiae deletion strains, locus YNR052C, strain pop2, stronger effect = lower value 1.01 | S. cerevisiae deletion strains, locus YOL006C, strain TOP1, stronger effect = lower value 1.03 | S. cerevisiae deletion strains, locus YOL012C, strain htz1 1.31 | S. cerevisiae deletion strains, locus YOL147C, strain pex11, stronger effect = lower value 1.01 | S. cerevisiae deletion strains, locus YOR061W, strain CKA2, stronger effect = lower value 1 | S. cerevisiae deletion strains, locus YOR069W, strain VPS5, stronger effect = lower value 1.01 | S. cerevisiae deletion strains, locus YOR136W, strain idh2, stronger effect = lower value 1.01 | S. cerevisiae deletion strains, locus YOR144C, strain elg1, stronger effect = lower value 1 | S. cerevisiae deletion strains, locus YOR184W, strain ser1, stronger effect = lower value 1.06 | S. cerevisiae deletion strains, locus YOR316C, strain cot1, stronger effect = lower value 1.01 | S. cerevisiae deletion strains, locus YPL055C, strain LGE1, stronger effect = lower value 0.967 | S. cerevisiae deletion strains, locus YPL241C, strain CIN2, stronger effect = lower value 1 | S. cerevisiae deletion strains, locus YPR119W, strain clb2, stronger effect = lower value 1 | S. cerevisiae deletion strains, locus YPR141C, strain kar3, stronger effect = lower value 1.01 | S. cerevisiae deletion strains, locus YPR163C, strain tif3, stronger effect = lower value 1.01 | S. cerevisiae deletion strains, locus YPR167C, strain met16, stronger effect = lower value 1 | S. cerevisiae deletion strains, strain wtn01, stronger effect = lower value 1.01 | S. cerevisiae strains, strain wild type, stronger effect = lower value 0.988
